A short description of assay [1]: reducers of endogenous Her2 protein level, primary screen, SKBR3 breast tumor cells, AlphaScreen, ATP viability (AID 461;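 active means Her2 level under about 52% in both replicate screens, with viability over 70% of control, limit read from the data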;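 on Her2 level: lower value means less Her2 protein in the cells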;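 on viability: percent of carrier control wells set as 100% viability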). The following applies: 18-24 h, measured here: SKBR3 viability, ATP luminescence, at 10 µM. A general note: Alpha assays give light when donor and acceptor beads are brought close together.
Assay [2] has as its target Receptor tyrosine-protein kinase erbB-2 (Homo sapiens) (UniProt P04626). Described as above. The following applies: 18-24 h, at 10 µM, stronger effect = lower value.
Assay [3] is described as follows: SK-BR-3 cell growth inhibitors, pilot screen, 24 h, human (AID 572;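 active means viability at or below 10% of carrier control in both of two separate runs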;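 further: compound exposure lasted between 18 and 24 h rather than exactly 24 h; 100% = carrier-treated control wells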). The following applies: SK-BR-3 viability, CellTiter-Glo luminescence, at 10 µM, stronger effect = lower value.
Assay [4] can be described thus: HUVEC growth inhibition – cell-based, human, primary screen (AID 575;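 active means viability at or below 30% in both replicate assays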;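 further: 100% = median of untreated cell wells with 0.1% DMSO on each plate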). The following applies: HUVEC proliferation, CellTiter-Glo luminescence, 72 h; at 10 µM; stronger effect = lower value.
Assay [5] can be described thus: growth inhibitors of H69AR lung tumor, primary screen, human, duplicate replicates (AID 580;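 active means viability at or under a set limit in both replicates, limit being median viability minus 3 SD, cut at about 48% in these data, passing the limit was not always enough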;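 further: 100% = mean luminescence of untreated wells and 0% = no signal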). The following applies: H69AR lung tumor cells viability, ATP luminescence, 72 h; at 10 µM; stronger effect = lower value.
A short description of assay [6]: reversal of MRP1-mediated doxorubicin resistance, pilot screen, H69AR cells, doxorubicin co-treatment (AID 601;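 active means viability loss from added drug above about 55%, and viability with drug at most 40%, in both replicates, limit read from the data, passing the limit was not always enough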). The conditions noted are these: CellTiter-Glo, 72 h, at 10 µM; for differential viability (reversal): stronger effect = higher value. (ATP-based viability assays read luminescence as a measure of living cells.)
Assay [7] in a line: 384-well plate pilot, post-Golgi transport modulator project, inhibition of yeast transport mutant growth (AID 636; in the data active means inhibition above about 31%). The conditions noted are these: absorbance 615 nm, about 18 h, stronger effect = higher value.
Assay [8] in a line: growth suppression of yeast trafficking mutant, preliminary HTS, modulators of trafficking downstream of Golgi apparatus project, 1536-format plate, OD 615 nm (AID 637; in the data active means inhibition above about 30%). The conditions noted are these: yeast transport mutant growth, absorbance 615 nm, 18 h; stronger effect = higher value.
The nature of assay [9]: OD615 S. cerevisiae growth inhibition, permissive medium, pilot counter-assay, permissive growth control for S. cerevisiae lifespan shortening project (AID 705;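 active means growth inhibition above 25% in both replicates, a cutoff set 3 SD above the mean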). The conditions noted are these: OD615, 24 h, at 10 µM, stronger effect = higher value.
Assay [10] can be described thus: Restrictive medium S. cerevisiae growth inhibition, OD615, pilot screen of yeast lifespan reduction project, restrictive growth control (AID 706;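 active means growth inhibition above a set limit, 3 SD over mean compound inhibition, in both replicates, cut at about 43% in these data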;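 further: modified DeaD lifespan yeast strain shifted to restrictive glucose medium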). The following applies: OD615, 48 h, at 10 µM, stronger effect = higher value.
Assay [11] is described as follows: viability gain of MRP-1-high H69AR cells under doxorubicin, pilot screen, MRP-1 activator project, CellTiter-Glo, duplicate (AID 807;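 active means viability increase at or above a cutoff of the median across tested compounds plus 3 SD, cut at about 8.5% in these data, passing the limit was not always enough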;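 further: compound pretreatment 18-22 h then 72 h combined with doxorubicin; 0% = doxorubicin alone and 100% = vehicle without doxorubicin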). The following applies: H69AR viability with doxorubicin, CellTiter-Glo luminescence; at 10 µM; stronger effect = higher value.
Assay [12] can be described thus: growth suppression of beta-catenin knockout HCT116, pilot screen, human colon tumor cells (AID 823;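 active means cell viability at or below a set limit in both duplicate runs, the limit being the all-compound median minus 4 SD, cut at about 23% in these data, passing the limit was not always enough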;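 further: 0% = wells killed by 20 µM Hyamine and 100% = untreated DMSO cell wells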). The conditions noted are these: CellTiter-Glo, 60 h, at 10 µM, stronger effect = lower value.
The nature of assay [13]: growth suppression of PTEN-deleted HCT116, pilot screen, cell-based, HCT116 clonal line, CellTiter-Glo (AID 824).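 Further: 0% = 20 µM Hyamine control and 100% = vehicle cell control.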 The conditions noted are these: 60 h, at 10 µM, stronger effect = lower value.
A short description of assay [14]: inhibitors of the yeast RAM network, pilot screen, dse1pr::URA3 reporter, 5-FOA selection (AID 869;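 active means inhibition over a set limit, the all-compound mean plus 3 SD, in both replicate runs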;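 further: 0% = DMSO wells with no growth and 100% = 10 µM 1-NA-PP1 with full growth; RAM network block rescues cells from 5-FOA so hits raise OD615 growth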). The following applies: S. cerevisiae dse1pr::URA3 5-FOA growth, OD615, 2 d; at 10 µM; stronger effect = higher value; strain carries analog-sensitive mutant Cbk1 kinase.
The nature of assay [15]: RAM signaling pathway blockade in yeast – S. cerevisiae, Pdr1DBD-CYC8 efflux-inhibited sensitized strain, primary screen (AID 1298;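 active means RAM network inhibition above 8.4% in each of two replicates, 3 SD over the compound average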;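 further: 0% = DMSO untreated cells without growth and 100% = 10 µM 1-NA-PP1 full growth; higher means more yeast growth rescued from 5-FOA killing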). The following applies: S. cerevisiae cbk1-as DSE1-URA3 strain, 5-FOA growth OD615, 2 d; at 50 µM; stronger effect = higher value.
Where [16] appears, read: H69AR cells + 2 uM doxorubicin, measured here: viability with 2 uM doxorubicin, stronger effect = lower value.
Setting [17] is: H69AR cells, compound alone cytotoxicity.

Structures are written as SMILES. Records with an inconclusive call do not appear. Activity calls are given as the source filed them.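 How the source made its calls, unless noted: active means viability at or below 27.92% in each of two runs, the all-compound median minus 4 SD; inconclusive means no clear call, values can overlap the other calls; inactive means the rest.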

Receptor tyrosine-protein kinase erbB-2 (Homo sapiens), sequence (P04626 whole entry, looked up): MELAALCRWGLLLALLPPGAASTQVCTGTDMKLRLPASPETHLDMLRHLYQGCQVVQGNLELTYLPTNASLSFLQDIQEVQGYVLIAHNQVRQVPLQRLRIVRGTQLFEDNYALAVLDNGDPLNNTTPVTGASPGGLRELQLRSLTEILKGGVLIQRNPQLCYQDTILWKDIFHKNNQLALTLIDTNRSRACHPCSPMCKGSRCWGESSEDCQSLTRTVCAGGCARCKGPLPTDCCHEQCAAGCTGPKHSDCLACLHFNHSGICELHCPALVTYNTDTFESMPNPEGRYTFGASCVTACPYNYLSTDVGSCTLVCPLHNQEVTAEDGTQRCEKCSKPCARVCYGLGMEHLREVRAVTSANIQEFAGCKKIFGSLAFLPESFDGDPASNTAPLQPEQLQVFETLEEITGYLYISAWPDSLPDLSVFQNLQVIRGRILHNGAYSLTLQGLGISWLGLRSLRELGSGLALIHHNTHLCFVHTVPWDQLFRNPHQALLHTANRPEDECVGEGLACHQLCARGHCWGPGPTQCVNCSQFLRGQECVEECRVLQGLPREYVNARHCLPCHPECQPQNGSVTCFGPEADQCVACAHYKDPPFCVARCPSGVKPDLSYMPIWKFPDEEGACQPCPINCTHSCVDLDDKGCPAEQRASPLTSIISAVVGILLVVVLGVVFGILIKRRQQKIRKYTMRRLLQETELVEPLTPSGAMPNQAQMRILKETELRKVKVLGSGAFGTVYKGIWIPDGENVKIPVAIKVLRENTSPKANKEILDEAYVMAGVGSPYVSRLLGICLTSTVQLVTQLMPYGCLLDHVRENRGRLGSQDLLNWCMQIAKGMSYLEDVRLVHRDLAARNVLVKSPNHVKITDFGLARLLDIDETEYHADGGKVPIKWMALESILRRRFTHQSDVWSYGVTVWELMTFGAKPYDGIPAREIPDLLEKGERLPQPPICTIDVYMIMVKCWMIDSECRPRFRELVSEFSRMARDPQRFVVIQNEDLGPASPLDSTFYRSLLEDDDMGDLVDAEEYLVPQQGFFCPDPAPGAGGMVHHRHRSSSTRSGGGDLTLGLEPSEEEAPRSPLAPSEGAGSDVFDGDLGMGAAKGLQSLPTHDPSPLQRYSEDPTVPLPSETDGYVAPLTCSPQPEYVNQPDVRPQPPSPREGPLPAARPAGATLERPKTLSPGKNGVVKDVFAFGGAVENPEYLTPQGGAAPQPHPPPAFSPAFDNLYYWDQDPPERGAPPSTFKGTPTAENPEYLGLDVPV

As a reminder, the viability is a read-out of living cells in per cent, often relative to untreated cells. Broadly, the inhibition is the relative decrease from the control value, in per cent. With `CCN1C(=O)c2ccccc2S(=O)c2ccc(C(=O)NC3CC3)cc21` (stereo not drawn), the viability in [1] is 100%; in assay [3], 100% (inactive); in [4] it was 105% (inactive); in assay [5] it was 105% (inactive); in [6] (setting [16]) it was 88.7%; in assay [6] (setting [17]) it was 105%. Further, the viability in [12] was 97.6% (inactive); in assay [13], 95.3% (inactive). In addition, the Her2 level in assay [2] is 93.5% (inactive). Moreover, the differential viability (reversal) in assay [6] (H69AR cells + 2 uM doxorubicin) is 16% (inactive). Moreover, the inhibition is -2.8% (inactive) in assay [7], 3.77% (inactive) in [8] and 0.16% (inactive) in [14]. Also, the growth inhibition in assay [9] was 4.88% (inactive); in assay [10] it was 1.4% (inactive). Besides, the viability increase in [11] was -2.52% (inactive). Also, the RAM network inhibition in assay [15] was 1.98% (inactive).
Consider `CCN1C(=O)c2cccc3c(NC(=O)c4ccc(S(=O)(=O)N(C)C)cc4)ccc1c23`, for which the viability is 86% in assay [1]; 86% (inactive) in [3]; 53.6% (inactive) in [4]; 65.9% (inactive) in assay [5]; 69.8% in assay [6] (setting [16]); 65.9% in assay [6] (setting [17]). Also, the viability is 73.5% (inactive) in assay [12] and 75.8% (inactive) in assay [13]. Further, the Her2 level in assay [2] is 95.5% (inactive). The differential viability (reversal) in [6] (H69AR cells + 2 uM doxorubicin) is -3.87% (inactive). The values for the inhibition in assay [7], in assay [8] and in [14] were 1.79% (inactive), -7.17% (inactive) and 0.195% (inactive), respectively. Besides, the growth inhibition was -11.7% (inactive) in assay [9] and -15.2% (inactive) in assay [10]. For the same compound, the viability increase in assay [11] is -5.59% (inactive). For the same compound, in assay [15], the RAM network inhibition is 3.52% (inactive).
Turning to `COc1ccc(OC)c(NC(=O)CSc2nnc(Cc3cccn3C)n2-c2ccc(F)cc2)c1`, the viability in assay [1] is 81%; in [3] it was 81% (inactive); in assay [4], 62.7% (inactive); in assay [5], 85.6% (inactive); in assay [6] (setting [16]) it was 77.9%; in assay [6] (setting [17]), 85.6%. The viability in assay [12] was 97.1% (inactive); in [13], 92% (inactive). Also, in assay [2], the Her2 level is 90% (inactive). Also, the differential viability (reversal) in [6] (H69AR cells + 2 uM doxorubicin) was 7.76% (inactive). For the same compound, the results for the inhibition in assay [7], in assay [8] and in [14] were 3.59% (inactive), 0% (inactive) and -0.57% (inactive), respectively. Also, the growth inhibition in [9] was 4.57% (inactive); in assay [10], 16.1% (inactive). Moreover, the viability increase in assay [11] is -5.9% (inactive). Further, the RAM network inhibition in assay [15] was 2.89% (inactive).
With `CCCOC(=O)c1[nH]c2c(c1C)C(=O)CC(c1cc(OC)c(OC)c(OC)c1)C2` (stereo not drawn), the viability in assay [1] was 89%; in assay [3], 89% (inactive); in assay [4], 88.7% (inactive); in assay [5], 74.2% (inactive); in [6] (setting [16]), 64.6%; in assay [6] (setting [17]) it was 74.2%. The viability in assay [12] is 48.1% (inactive); in assay [13], 61.2% (inactive). Besides, in assay [2], the Her2 level was 79% (inactive). In addition, the differential viability (reversal) in [6] (H69AR cells + 2 uM doxorubicin) was 9.54% (inactive). In addition, the inhibition was -0.26% (inactive) in assay [7], -4% (inactive) in [8] and 2.23% (inactive) in [14]. Further, the growth inhibition was -16.2% (inactive) in assay [9] and -14.6% (inactive) in assay [10]. Also, the viability increase in assay [11] was 1.98% (inactive). Also, the RAM network inhibition in [15] is 5.86% (inactive).
For `CN(C)S(=O)(=O)c1ccc2c(c1)c(=O)c(C(=O)NCCCN1CCCCCC1)cn2C`, the viability is 110% in assay [1]; 110% (inactive) in [3]; 90.7% (inactive) in assay [4]; 102% (inactive) in assay [5]; 106% in assay [6] (setting [16]); 102% in assay [6] (setting [17]). The viability in [12] is 103% (inactive); in [13], 99.5% (inactive). Further, the Her2 level in [2] is 105% (inactive). The differential viability (reversal) in [6] (H69AR cells + 2 uM doxorubicin) is -4.19% (inactive). The inhibition is -1.03% (inactive) in [7], -7.83% (inactive) in assay [8] and 0.785% (inactive) in assay [14]. Besides, the growth inhibition in assay [9] is 9.68% (inactive); in [10], 8.09% (inactive). Also, in assay [11], the viability increase is -1.28% (inactive). Besides, in assay [15], the RAM network inhibition is 0.76% (inactive).
Take `O=C(NCCC1=CCCCC1)C1CCN(S(=O)(=O)c2cccc3cccnc23)CC1`: the viability in assay [1] was 104%; in assay [3], 104% (inactive); in assay [4] it was 89% (inactive); in assay [5] it was 97% (inactive); in assay [6] (setting [16]), 98.2%; in [6] (setting [17]), 97%. The results for the viability in assay [12] and in assay [13] were 93.3% (inactive) and 91.6% (inactive), respectively. In addition, the Her2 level in assay [2] was 96% (inactive). Also, the differential viability (reversal) in assay [6] (H69AR cells + 2 uM doxorubicin) is -1.27% (inactive). Also, the values for the inhibition in assay [7], in [8] and in [14] were -2.27% (inactive), -0.82% (inactive) and 0.885% (inactive), respectively. The results for the growth inhibition in [9] and in assay [10] were 6.61% (inactive) and -0.115% (inactive), respectively. Also, in [11], the viability increase was 4.13% (inactive). Also, in assay [15], the RAM network inhibition was 1.51% (inactive).
`COc1ccc(C)cc1NC(=O)C1CCN(S(=O)(=O)c2cccc3cccnc23)CC1`: the viability was 80.5% in assay [1]; 80.5% (inactive) in assay [3]; 102% (inactive) in assay [4]; 90.9% (inactive) in assay [5]; 86.1% in assay [6] (setting [16]); 90.9% in assay [6] (setting [17]). The values for the viability in [12] and in assay [13] were 95.3% (inactive) and 86% (inactive), respectively. In addition, the Her2 level in assay [2] is 94.5% (inactive). In assay [6] (H69AR cells + 2 uM doxorubicin), the differential viability (reversal) is 4.79% (inactive). Further, the inhibition in [7] was -5.33% (inactive); in assay [8], -1.48% (inactive); in [14] it was 1.77% (inactive). The growth inhibition is -0.795% (inactive) in [9] and -2.36% (inactive) in [10]. In addition, in assay [11], the viability increase was -2.44% (inactive). For the same compound, the RAM network inhibition in assay [15] is 4.45% (inactive).
As for `O=C(Cn1nc(Cc2ccncc2)c2ccccc2c1=O)N1CCN(C(=O)c2ccco2)CC1`, the viability is 98.5% in [1]; 98.5% (inactive) in [3]; 85.6% (inactive) in [4]; 86% (inactive) in assay [5]; 94.2% in assay [6] (setting [16]); 86% in [6] (setting [17]). Further, the viability in assay [12] was 106% (inactive); in [13] it was 107% (inactive). In addition, in assay [2], the Her2 level is 110% (inactive). Also, the differential viability (reversal) in [6] (H69AR cells + 2 uM doxorubicin) was -8.19% (inactive). Besides, the inhibition was -4.93% (inactive) in assay [7], -4.5% (inactive) in [8] and 1.01% (inactive) in assay [14]. For the same compound, the results for the growth inhibition in assay [9] and in assay [10] were -0.345% (inactive) and 9.88% (inactive), respectively. In addition, the viability increase in assay [11] was -1.96% (inactive). In [15], the RAM network inhibition is 5.75% (inactive).
With `COc1cccc(C2C(C(N)=O)=C(C)Nc3nc(-c4ccccc4Cl)nn32)c1` (stereo not drawn), the viability in assay [1] is 79.5%; in assay [3], 79.5% (inactive); in assay [4], 69.3% (inactive); in [5], 92.1% (inactive); in assay [6] (setting [16]), 76.4%; in assay [6] (setting [17]) it was 92.1%. For the same compound, the viability in [12] is 67.2% (inactive); in assay [13] it was 72.2% (inactive). In addition, the Her2 level in assay [2] is 92.5% (inactive). The differential viability (reversal) in assay [6] (H69AR cells + 2 uM doxorubicin) was 15.7% (inactive). Moreover, the inhibition in assay [7] is -5.33% (inactive); in assay [8] it was -2.83% (inactive); in assay [14] it was -0.135% (inactive). The growth inhibition in assay [9] was -0.045% (inactive); in [10] it was -2.87% (inactive). Moreover, the viability increase in assay [11] was -2.66% (inactive). Also, in assay [15], the RAM network inhibition was 2.34% (inactive).

For the origin of these results see PubChem BioAssay.
